The text below walks through data of PubChem BioAssay AID1159577 (Broad Institute, 2015).

The structures appear in SMILES notation. In all, about 1,300 compounds went through this assay and about 240 (18%) were called active. About 8% were inconclusive and are not listed. How the calls were made is not given here. The list is a sample of the results. A call without a number means that no potency is given here. Potency and affinity values are given separately.

This assay in a line: HepG2 cell cytotoxicity, dose response, cytotoxicity control, cherry-picked samples (AID 1159577). The conditions noted are these: HepG2 cytotoxicity counterscreen, plate reader; series mostly up to 19.5 µM. (In general: Counterscreens check selectivity or assay interference.)
On to `O=C(C1CC1)N1C[C@@H]2N[C@H](C1)C2c1ccc(-c2cccc(F)c2)cc1` (some centres undefined), for which the compound was called inactive.
To `N#Cc1cccc(-c2ccc(C3[C@@H]4CN(C(=O)C5CCC5)C[C@H]3N4)cc2)c1` (some centres undefined) belongs “inactive”.
To `C[C@@H]1CN([C@@H](C)CO)C(=O)c2c(c3ccccc3n2C)-c2ccccc2CO[C@@H]1CN(C)C(=O)Nc1cccc(Cl)c1Cl` belongs “inactive”.
To `C[C@H]1CN([C@@H](C)CO)C(=O)CCCn2nncc2CO[C@@H]1CN(C)C(=O)Nc1ccc(N2CCCCC2)cc1` belongs “inactive”; to `OC[C@H]1CC[C@@H]2O[C@H](CCc3ccc(-c4ccc(F)cc4)cc3)[C@H](n3cc(C4CC4)nn3)C[C@@H]2O1`, “inactive”.
`OC[C@@H]1CC[C@@H]2O[C@H](CCc3ccc(-c4ccccc4)cc3)[C@H](n3cc(-c4ccccc4)nn3)C[C@@H]2O1`: the call was inactive.
To `O=C(C[C@@H]1CC[C@@H]2[C@H](COC[C@@H](O)CN2S(=O)(=O)c2ccccc2)O1)NCc1ccc(-c2ccccc2)cc1` belongs “inactive”; to `COc1cccc(CN2C[C@@H]3N[C@H](C2)C3c2ccc(-c3ccncc3)cc2)c1` (some centres undefined), “inactive”; to `N#Cc1cccc(-c2ccc(C3[C@@H]4CN(C(=O)C5CC5)C[C@H]3N4)cc2)c1` (some centres undefined), “inactive”.
To `COc1ccc(NC(=O)Nc2cccc3c2O[C@H](CN(C)C(=O)Nc2cccc4ccccc24)[C@H](C)CN([C@@H](C)CO)C3=O)cc1` belongs “inactive”; to `CC(C)NC(=O)N1[C@@H](CO)[C@@H](c2ccccc2)C12CN(Cc1ccc(F)cc1)C2`, “inactive”; to `CO[C@@H]1CN(C)C(=O)c2cc(NC(=O)Cc3ccccc3)ccc2OC[C@H](C)N(C(=O)c2ccccc2F)C[C@@H]1C`, “inactive”.
To `CCCC(=O)N1CC2(C1)CN(Cc1ccc(Cl)cc1)[C@H](CO)c1[nH]c3cc(OC)ccc3c12` belongs “inactive”; to `COc1ccc(C#Cc2cccc(-c3nc(C(=O)N[C@@H]4CCN(Cc5ccccc5)C4)cc4c3[C@@H](CCO)N(S(=O)C(C)(C)C)C4)c2)cc1OC` (some centres undefined), “inactive”.
With `C[C@H](CO)N1C[C@H](C)[C@H](CN(C)S(=O)(=O)c2ccccc2F)OCc2ccccc2-c2c(n(C)c3ccccc23)C1=O`, the compound was classed as inactive.
To `COc1cccc(-c2ccc([C@@H]3[C@H](CO)N4CCCCN(C(=O)c5ccc(F)cc5)C[C@@H]34)cc2)c1` belongs “inactive”; to `COc1ccc2c3c([nH]c2c1)[C@@H](CO)N(Cc1ccccc1F)CC31CN(C(=O)C2CCCC2)C1`, “inactive”.
To `COc1ccc(NC(=O)N(C)C[C@H]2OCc3ccccc3-c3c(n(C)c4ccccc34)C(=O)N([C@H](C)CO)C[C@@H]2C)c(OC)c1` belongs “inactive”; to `CC(C)c1cn([C@H]2C[C@@H]3O[C@H](CO)CC[C@@H]3O[C@@H]2CCc2ccc(C#CC3(O)CCCC3)cc2)nn1`, “inactive”.
